From the supplement of paper PMC10127200
Where a name gives a salt, the structure may show the parent alone.

Experiments:
Experiment in all cases: Euclidean distance of Cell Painting phenotypic profile (signed KS, 77 features) to DMSO centroid (dimensionless distance); 5 or 10 uM (library dependent); higher = stronger phenotypic change vs DMSO (phenoactivity)
Conditions in all cases: 48 h
786-O = system: 786-O
Method in brief: (§1)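 Phenoactivity is defined as the Euclidean distance from a compound profile to the median vehicle profile. Each profile comprised 77 Harmony features, scored as signed Kolmogorov-Smirnov statistics versus same-plate vehicle wells, then plate-position corrected, correlation-weighted and replicate-averaged at the top dose. Five cancer lines and one healthy fibroblast line were exposed to library compounds for 48 h at 10 or 5 uM (0.1% DMSO final).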

A549 = system: A549
Method in brief: as §1

DU145 = system: DU145
Method in brief: as §1

FB = system: FB
Method in brief: as §1

HEPG2 = system: HEPG2
Method in brief: as §1

OVCAR4 = system: OVCAR4
Method in brief: as §1

| SMILES | Euclidean distance (786-O) | Euclidean distance (A549) | Euclidean distance (DU145) | Euclidean distance (FB) | Euclidean distance (HEPG2) | Euclidean distance (OVCAR4) |
| --- | --- | --- | --- | --- | --- | --- |
| OC[C@@H](O)CN1CCN(c2ccccc2)CC1 [Levodropropizine] | 1.23 | 1.05 | 0.896 | 1.17 | 0.732 | 1.12 |
| CN[C@H]1CC[C@@H](c2ccc(Cl)c(Cl)c2)c2ccccc21 [Sertraline HCl] | 2.46 | 2.13 | 1.74 | 2.83 | 4.1 | 2.02 |
| C[C@H]1c2cccc(O)c2C(=O)C2=C(O)[C@]3(O)C(=O)C(C(N)=O)=C(O)[C@@H](N(C)C)[C@@H]3[C@@H](O)[C@@H]21 [Doxycycline monohydrate] | 0.783 | 0.495 | 1.01 | 0.929 | 0.637 | 0.672 |
| CCCCC(=O)N(Cc1ccc(-c2ccccc2-c2nn[nH]n2)cc1)C(C(=O)O)C(C)C.CCOC(=O)C(C)CC(Cc1ccc(-c2ccccc2)cc1)NC(=O)CCC(=O)O (stereo not drawn) [Sacubitril/valsartan (LCZ696)] | 0.856 | 0.709 | 1.24 | 1.04 | 0.622 | 1.01 |
| COc1c(O[C@@H]2O[C@H](CO)[C@@H](O)[C@H](O)[C@H]2O)cc2c(c1OC)-c1ccc(SC)c(=O)cc1[C@@H](NC(C)=O)CC2 [Thiocolchicoside] | 0.819 | 0.537 | 0.944 | 1.41 | 0.502 | 1.21 |
| CN(CCOc1ccc(CC2SC(=O)NC2=O)cc1)c1ccccn1 (stereo not drawn) [Rosiglitazone HCl] | 1.13 | 1.65 | 1.31 | 1.07 | 2.06 | 1.27 |
| CCOC(=O)C1=C(C)NC(C)=C(C(=O)OCC)C1c1ccccc1/C=C/C(=O)OC(C)(C)C [Lacidipine] | 0.955 | 0.916 | 1.62 | 1.14 | 0.707 | 1.15 |
| NC(CO)C(=O)NNCc1ccc(O)c(O)c1O (stereo not drawn) [Benserazide HCl] | 1.18 | 0.748 | 0.938 | 0.967 | 0.666 | 1.39 |
| Cc1cc(-n2c(=O)[nH]c(=O)n(C)c2=O)ccc1Oc1ccc(SC(F)(F)F)cc1 [Toltrazuril] | 1.07 | 0.597 | 0.914 | 0.686 | 0.651 | 1.41 |
| C[C@H](Nc1ncnc2[nH]cnc12)c1cc2ccc(F)cc2nc1-c1ccccn1 | 0.651 | 0.745 | 1.41 | 1.61 | 1.01 | 1.19 |
| CC1(C)S[C@@H]2[C@H](NC(=O)COc3ccccc3)C(=O)N2[C@H]1C(=O)O [Penicillin V potassium salt] | 1.25 | 1.22 | 1.35 | 0.767 | 0.481 | 1.67 |
| CN1CCc2c(c3ccccc3n2Cc2ccccc2)C1 [Mebhydrolin napadisylate] | 1.27 | 1.06 | 0.544 | 1.03 | 1.31 | 1.49 |
| Cc1ccc(C(=O)c2cc(O)c(O)c([N+](=O)[O-])c2)cc1 [Tolcapone] | 0.991 | 1.18 | 1.08 | 0.848 | 0.591 | 1.5 |
| COc1ccccc1OCC(O)CO (stereo not drawn) [Guaifenesin] | 1.05 | 0.957 | 1.4 | 1.24 | 1.99 | 1.31 |
| C[C@]12CC[C@@H]3c4ccc(O)cc4CC[C@H]3[C@@H]1CC[C@@H]2OC(=O)CCC1CCCC1 [Estradiol Cypionate] | 1.29 | 1.56 | 1.4 | 1.23 | 0.84 | 1.34 |
| COc1ccc2c(c1)c(CC(=O)N1CCOCC1)c(C)n2C(=O)c1ccc(Cl)cc1 | 0.785 | 0.772 | 0.859 | 0.741 | 0.95 | 0.74 |
| CC(C)(Oc1ccc(C2CC2(Cl)Cl)cc1)C(=O)O (stereo not drawn) [Ciprofibrate] | 1.02 | 0.831 | 0.853 | 0.589 | 0.698 | 1.05 |
| Nc1nc(=O)[nH]cc1F [Flucytosine] | 1.25 | 1.12 | 0.998 | 1.16 | 0.392 | 0.975 |
| CN1[C@@H](CC(=O)c2ccccc2)CCC[C@H]1C[C@H](O)c1ccccc1 [Lobeline hydrochloride] | 1.09 | 0.739 | 1.56 | 1.44 | 0.499 | 1.16 |
| Oc1ccc(Cl)c2cccnc12 [Cloxiquine] | 1.62 | 2.13 | 1.92 | 2.66 | 1.62 | 1.97 |
| Cc1ncc([N+](=O)[O-])n1C [Dimetridazole] | 1.08 | 0.82 | 1.15 | 0.783 | 0.672 | 0.957 |
| CN1CCN(CC(=O)N2c3ccccc3C(=O)Nc3cccnc32)CC1 [Pirenzepine dihydrochloride] | 0.695 | 1.06 | 0.77 | 0.7 | 1.03 | 0.804 |
| C=CC[C@@H]1/C=C(\C)C[C@H](C)C[C@H](OC)[C@H]2O[C@@](O)(C(=O)C(=O)N3CCCC[C@H]3C(=O)O[C@H](/C(C)=C/[C@@H]3CC[C@@H](O)[C@H](OC)C3)[C@H](C)[C@@H](O)CC1=O)[C@H](C)C[C@@H]2OC [Tacrolimus (FK506)] | 0.986 | 1.47 | 2.38 | 1.07 | 0.59 | 0.647 |
| C[C@@H]1CCO[C@H]2Cn3cc(C(=O)NCc4ccc(F)cc4F)c(=O)c(O)c3C(=O)N12 [Dolutegravir Sodium] | 0.603 | 0.757 | 0.904 | 0.594 | 0.621 | 0.881 |

| SMILES | Euclidean distance (786-O) | Euclidean distance (A549) | Euclidean distance (DU145) | Euclidean distance (FB) | Euclidean distance (HEPG2) | Euclidean distance (OVCAR4) |
| --- | --- | --- | --- | --- | --- | --- |
| CC(C)(C)C(=O)OCOP(=O)(COCCn1cnc2c(N)ncnc21)OCOC(=O)C(C)(C)C [Adefovir Dipivoxil] | 2.81 | 2.71 | 2.07 | 2.73 | 3.97 | 3.18 |
| CCCCOc1ccc(OCCCN2CCOCC2)cc1 [Pramoxine HCl] | 1.3 | 0.99 | 1.08 | 0.528 | 0.51 | 1.2 |
| C[C@@H]1COC(Nc2ccc3ncnc(Nc4ccc(OCc5nccs5)c(Cl)c4)c3c2)=N1 [Varlitinib] | 1.45 | 1.22 | 1.15 | 1.15 | 2.16 | 1.56 |
| CC1(C)S[C@@H]2[C@H](NC(=O)[C@H](NC(=O)N3CCN(S(C)(=O)=O)C3=O)c3ccccc3)C(=O)N2[C@H]1C(=O)O [Mezlocillin Sodium] | 1.2 | 0.987 | 1.43 | 1.15 | 1.72 | 0.751 |
| CNC(=O)c1ccc(N2C(=S)N(c3cnc(C#N)c(C(F)(F)F)c3)C(=O)C23CCC3)cc1F | 1.4 | 1.24 | 0.954 | 0.828 | 1.01 | 1.16 |
| NC(=O)N1c2ccccc2C=Cc2ccccc21 [Carbamazepine] | 1.69 | 0.483 | 1.26 | 0.984 | 1.28 | 1.59 |
| O=C(NC[C@H]1CN(c2ccc(N3CCOCC3=O)cc2)C(=O)O1)c1ccc(Cl)s1 [Rivaroxaban] | 1.33 | 1.15 | 0.946 | 0.949 | 0.52 | 1.51 |
| CC1=C(CC(=O)O)c2cc(F)ccc2/C1=C\c1ccc([S+](C)[O-])cc1 (stereo not drawn) [Sulindac] | 0.824 | 0.664 | 0.975 | 0.812 | 1.5 | 1.26 |
| C[C@@H]1O[C@@H](OC[C@H]2O[C@@H](Oc3c(-c4ccc(OCCO)c(OCCO)c4)oc4cc(OCCO)cc(O)c4c3=O)[C@H](O)[C@@H](O)[C@@H]2O)[C@H](O)[C@H](O)[C@H]1O [Troxerutin] | 1.35 | 0.502 | 0.751 | 0.834 | 0.509 | 0.81 |
| NCCCC[C@@H]1NC(=O)[C@@H](Cc2ccccc2)NC(=O)[C@H](CC(=O)O)NC(=O)CNC(=O)[C@H](CCCN=C(N)N)NC1=O [Cyclo (-RGDfK)] | 2.63 | 1 | 2.08 | 0.709 | 3.57 | 2.1 |
| Cc1cc2ncnn2cc1Nc1ncc2c(n1)n(C1CCOCC1)c(=O)n2C | 1.35 | 1.07 | 1.33 | 1.79 | 0.714 | 0.718 |
| O=C(c1ccc(Nc2nccc(-c3cc4ccccc4s3)n2)cc1)N1CCC(N2CCCC2)CC1 [IKK-16 (IKK Inhibitor VII)] | 3.91 | 4.2 | 3.04 | 4.35 | 4.29 | 4.4 |
| CC(C(=O)O)c1ccc2c(c1)Cc1cccnc1O2 (stereo not drawn) [Pranoprofen] | 1.12 | 0.714 | 1.29 | 1.04 | 0.599 | 0.996 |
| C[N+](C)(C)CCO.[Cl-] [Choline Chloride] | 0.795 | 0.549 | 0.73 | 0.801 | 0.682 | 1.46 |
| O=C(Nc1ccc(O)cc1)c1ccccc1O [Osalmid] | 1.02 | 0.634 | 1.01 | 1.27 | 0.744 | 0.853 |
| C[N+]1(C)CCC(=C(c2ccccc2)c2ccccc2)CC1 [Diphemanil Methylsulfate] | 1.08 | 0.915 | 1.02 | 0.946 | 0.465 | 1.83 |
| CCc1cccc2c3c([nH]c12)C(CC)(CC(=O)O)OCC3 (stereo not drawn) [Etodolac] | 0.711 | 0.964 | 1.01 | 1.18 | 0.56 | 1.35 |
| OCc1ccccc1 [Benzyl alcohol] | 1.29 | 0.876 | 0.897 | 1.21 | 1.52 | 1.19 |
| OC[C@@H](O)[C@@H](O)[C@H](O)[C@H](O)CO [D-Mannitol] | 1.14 | 0.536 | 0.826 | 0.744 | 0.415 | 0.791 |
| CCOC(=O)c1ccc(C#Cc2ccc3c(c2)C(C)(C)CCS3)nc1 [Tazarotene] | 1.01 | 1.14 | 0.728 | 2.31 | 0.556 | 1.27 |
| Cc1cc(C(C)(C)C)c(O)c(C(C)(C)C)c1 [Butylated hydroxytoluene] | 0.873 | 0.945 | 0.885 | 0.657 | 1.03 | 0.752 |
| Cc1cc(F)c(Nc2ncnc3cc(OCc4ccccc4)ccc23)cc1O | 1.83 | 0.984 | 0.521 | 1.8 | 0.631 | 0.745 |
| O=C(O)/C=C/c1ccc(Cn2ccnc2)cc1 [Ozagrel HCl] | 0.843 | 0.862 | 1.12 | 0.899 | 1.97 | 1.61 |
| COc1ccccc1S(=O)(=O)Nc1ccc2c(c1)CN(C)C(=O)N2 | 1.98 | 1.83 | 1.91 | 2.84 | 2.74 | 1.87 |
